Bioassay records from PubChem.
IL-1B inflam inh = inflammasome signaling inhibition, IL-1 beta readout | AID 743279 | actives 4.7% (n = 360,000) | activity change, % at 57.5 µM | THP-1 LPS/ATP IL-1B secretion, AlphaLISA, 16 h; hits give low values; in the data active means activity change below about -50%; inconclusive means mostly about -30% to -49%
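Secreted IL-1B measured by AlphaLISA bead assay after 16 h compound exposure of THP-1 cells; compounds (final up to 57.5 uM) added 1 h before LPS (250 ng/mL) and ATP (1.25 mM) stimulation; lower signal means less secretion.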
ELG1 DNA repair = ELG1-dependent DNA repair inhibition. HEK293T ELG1-luciferase reporter, luminescence, 16 h; DNA damage induced by 5-fluorouridine. Potency, µM (highest dose often 46.1 µM), for inactives: at the highest dose activity change, negative = inhibition, most hits filed as inhibitors. actives 2.3% (n = 330,000); further: potency means the concentration at half of the fitted maximal effect; nearly all actives have a fitted effect of over 55% in size
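5-Fluorouridine DNA damage + compound/DMSO, 2,000 cells/well, 16 h, 37 °C/5% CO2. ONE-Glo, 30 min RT, luminescence. Readout = decrease in reporter signal.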
TDP1 cell CPT = growth inhibition of DT40 Tdp1-/-;hTDP1 cells with camptothecin (screen for TDP1 inhibitors); chicken DT40 Tdp1-/-;hTDP1 cells + 20 nM CPT, ATP luminescence, 48 h; Potency, µM (top dose mostly 46.2 µM), without a hit: at the highest dose activity change, negative = growth inhibition, most hits filed as inhibitors; actives 12% (n = 420,000); AID 686979; further: potency means the concentration at half of the fitted maximal effect; nearly all actives have a fitted effect of over 55% in size
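Cell growth measured by CellTiter-Glo luminescence after a minimum 48 h, 37 C compound exposure with 20 nM CPT in Tdp1-knockout DT40 cells stably expressing hTDP1, seeded 400/well; qHTS titration format.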
TDP1 inh = blocks human tyrosyl-DNA phosphodiesterase 1. actives 0.28% (n = 350,000). Potency, µM (top dose mostly 130 µM), without a hit: at the highest dose activity change, negative = inhibition, most hits filed as inhibitors. recombinant TDP1, AlphaScreen DNA substrate cleavage; further: potency means the concentration at half of the fitted maximal effect; nearly all actives have a fitted effect of over 40% in size
Target sequence (Q9NUW8 whole entry, looked up): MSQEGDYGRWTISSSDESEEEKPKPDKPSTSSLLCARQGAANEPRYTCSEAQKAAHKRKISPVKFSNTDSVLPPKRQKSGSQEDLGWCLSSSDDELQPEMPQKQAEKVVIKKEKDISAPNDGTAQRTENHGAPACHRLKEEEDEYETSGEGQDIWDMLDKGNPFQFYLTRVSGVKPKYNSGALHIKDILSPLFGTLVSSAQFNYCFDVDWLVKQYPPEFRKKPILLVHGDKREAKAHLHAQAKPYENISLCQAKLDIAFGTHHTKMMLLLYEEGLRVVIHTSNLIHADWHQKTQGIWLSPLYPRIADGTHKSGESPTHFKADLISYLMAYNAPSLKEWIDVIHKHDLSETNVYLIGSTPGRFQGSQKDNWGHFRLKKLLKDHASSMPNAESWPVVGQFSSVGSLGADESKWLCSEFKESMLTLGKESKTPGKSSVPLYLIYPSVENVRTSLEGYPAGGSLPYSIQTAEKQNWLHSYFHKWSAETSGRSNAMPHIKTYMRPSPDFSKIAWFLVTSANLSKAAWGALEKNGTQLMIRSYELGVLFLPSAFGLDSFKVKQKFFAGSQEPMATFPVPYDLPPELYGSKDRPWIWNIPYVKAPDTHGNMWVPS
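Compounds were preincubated with Tdp1 (1 nM final) for 15 min at room temperature before substrate (15 nM final) started a 5 min reaction; beads (10 ug/ml final) were then added for 10 min before AlphaScreen detection.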
TDP1 cell noCPT = qHTS for Inhibitors of human tyrosyl-DNA phosphodiesterase 1 (TDP1): qHTS in cells in absence of CPT; actives 15% (n = 420,000); DT40 Tdp1-/- hTDP1 cells, no CPT, ATP luminescence, 48 h; Potency, µM (top dose mostly 46.2 µM), without a hit: at the top dose activity change, negative = growth inhibition, actives largely listed as inhibitors; further: potency means the concentration at half of the fitted maximal effect; nearly all actives have a fitted effect of over 55% in size
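Cells were dispensed at 400 per well, compounds added by pin tool, plates incubated ≥48 hr at 37 °C, then CellTiter-Glo added for 30 min at room temperature before luminescence reading. Line: DT40 Tdp1-/- complemented with hTDP1; camptothecin omitted.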
Giardia kill = Giardia lamblia killing | Giardia lamblia trophozoite viability | activity change, % at 7.66 µM, hits read low | actives 0.15% (n = 340,000) | AID 540267; in the data active means activity change below about -80%; inconclusive means between about -30% and that limit;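 further: parasites exposed to compound for two days anaerobically before the ATP read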
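Luminescence from cellular ATP indicates surviving trophozoites (100 cells/well) following 48 hrs anaerobic compound treatment at 37 deg C; signal develops 15-30 min at room temperature.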
Numbers without * were called inactive; ? = inconclusive; . = no result given; [ ] = another dose, or the depositor's remark. Only some compounds are listed: those with a hit (about 19% of all), similar ones and a draw of the others. Unless noted, the call rests on the fitted dose curve; in most records, active means well fitted curve in the direction sought with a large enough effect; inconclusive means small, poorly fitted or top-dose-only effect, or another doubt; inactive means no such curve, though single readings can be large; an effect the other way counts as inactive or inconclusive. On the % scale 0 is the no-effect control and ±100 the full control effect.

SMILES	IL-1B inflam inh	ELG1 DNA repair	TDP1 cell CPT	TDP1 inh	TDP1 cell noCPT	Giardia kill
Cc1ccc(CCNC(=O)c2cc3c(s2)-c2c(C)cccc2OC3)cc1	.	.	?	-2.9%	?	.
COc1ccc(-c2c(-c3ccc(S(C)(=O)=O)cc3)sc3ccc(OC)cc23)cc1	-2.4	-13.2%	?	-0.3%	13µM*	34.4
Cc1cccc(N2CCN(S(=O)(=O)c3ccc(-c4cc(C(F)(F)F)on4)s3)CC2)c1C	.	.	4.9%	5.3%	-14.2%	.
O=C(CCNC(=O)c1ccco1)Nc1ccc(SC(F)F)cc1	9.9	2.1%	0.8%	-2.5%	18.0%	-2.0
Cc1ccnc(NC(=O)Nc2ccc(Br)cc2Cl)c1	-11.8	?	?	5.5%	-55.6%	3.6
COc1ccc(C)cc1Nc1n[n+](-c2ccccc2)c(-c2c(OC)ccc3ccccc23)s1	-74.6*	-27.8%	5.8µM*	9.5%	5.17µM*	2.2
Clc1ccc(CN2CCN(c3ncnc4scc(-c5cccs5)c34)CC2)cc1	-15.8	23.1µM*	13µM*	3.0%	16.4µM*	-16.9
CCCc1[nH]nc2c1C(c1ccncc1)C(C#N)=C(N)O2 (centres undefined)	0.0	19.5%	-11.3%	6.2%	-16.7%	-3.6
COc1ccc(CCC(C)N2CCOCC2)cc1 (centres undefined)	37.5	-2.3%	-10.7%	.	-6.2%	6.9
O=C(Nc1ccccc1Sc1ccccc1)c1cnn2c1NC(=C1CC1)C=C2C(F)(F)F	.	.	?	.	?	7.6
CC(C)CC(=O)Nc1c(C(=O)N2CCN(c3ccccc3)CC2)oc2ccccc12	.	.	14.6µM*	11.4%	20.6µM*	.
CN1CCN(C(=O)CCn2c(=S)[nH]c3ccccc3c2=O)CC1	-11.6	.	3.7%	.	11.6%	.
COc1cccc(CNc2nc3cc(-c4cccc(Cl)c4)sc3c(=O)n2C)c1	30.4	.	-28.9%	.	-12.5%	.
O=C1CC(CC(=O)N2CC3CCCC2C3)(c2cccc(F)c2)C(=O)N1Cc1cccnc1 (centres undefined)	.	.	?	.	18.4µM*	.
O=c1[nH]c2cc([N+](=O)[O-])cc([N+](=O)[O-])c2[nH]c1=O	.	.	.	10.2%	.	.
O=S(=O)(c1cccs1)N1CN(Cc2ccc(Cl)cc2)c2nc3ccccc3nc21	-22.0	-2.4%	?	1.0%	?	-9.1
COc1ccc(-c2cc(C(=O)N/N=C/c3cc(OC)c(OC)cc3OC)c3ccccc3n2)cc1	-7.5	.	10.3µM*	.	9.2µM*	0.3
O=S(=O)(Nc1ccc(F)cc1Cl)c1ccc(-c2cnc(C3CC3)o2)cc1	40.0	-9.2%	0.651µM*	6.6%	0.731µM*	-0.8
COc1cccc(CC(=O)Nc2nc(-c3cc(OC)ccc3OC)cs2)c1	-26.5	-20.0%	-24.7%	0.0%	-19.2%	6.5
Cc1cccc(N2CCN(C(c3ccccc3)c3nnnn3C(C)(C)C)CC2)c1C (centres undefined)	-12.4	?	?	1.2%	23.1µM*	14.2
COc1ccccc1NC(=O)C1=C(C)Nc2nc(SCc3ccccc3Cl)nn2C1c1ccccn1 (centres undefined)	.	.	?	0.0%	?	.
CCOC(=O)c1[nH]c2ccc(OCC)cc2c1NC(=O)CN1CCC2(CC1)OCCO2	-13.6	8.2µM*	?	-4.2%	?	-3.7
Cc1ccccc1-c1noc(-c2nnn(-c3ccccc3C)c2N)n1	.	.	10.8%	-2.6%	4.1%	.
CN1CCC2(CC1)Nc1nc(SCc3ccc(Cl)cc3)nn1C1=C2CN(C)CC1	-62.1*	5.7%	?	3.0%	23.1µM*	7.3
O=C(O)c1ccccc1-c1ccc(/C=c2\sc3nc4cc(Br)cnc4n3c2=O)o1	-3.4	13.3%	16.4µM*	7.94µM*	18.4µM*	0.1
SMILES	IL-1B inflam inh	ELG1 DNA repair	TDP1 cell CPT	TDP1 inh	TDP1 cell noCPT	Giardia kill
Cc1ccccc1OCC(=O)N/N=C/c1cc2ccccc2nc1Cl	-6.5	-27.8%	14.6µM*	-1.0%	14.6µM*	-12.7
O=C(NCc1ccc2c(c1)CCN2C(=O)c1ccncc1)c1cccc(Cl)c1	.	.	20.6µM*	3.4%	?	.
COc1cccc(NC(=S)N2CCn3cccc3C2c2cccnc2)c1 (centres undefined)	-18.3	-7.9%	-6.2%	-6.1%	-27.0%	-13.8
CSCC(C)N1CCC(CO)(CCc2ccccc2)CC1 (centres undefined)	-17.9	21.8%	-21.9%	0.0%	-21.2%	-1.7
Oc1c(Cl)cc(Cl)c(Cl)c1Cl	.	.	.	9.9%	.	.
Cn1c(NCC(O)c2ccccc2)nc2c1c(=O)n(Cc1ccc(Cl)cc1)c(=O)n2C (centres undefined)	-17.6	?	16.4µM*	3.4%	20.6µM*	-2.4
CCCC(C)C(=O)Nc1ncc(S(=O)(=O)c2ccc([N+](=O)[O-])cc2)s1 (centres undefined)	53.3	?	14.6µM*	3.8%	?	-3.5
COc1ccc(-c2cc(C3CCN(C(=O)OC(C)(C)C)CC3)[nH]n2)cc1	-83.6*	-20.1%	?	0.0%	?	2.0
COc1ccc(CNCc2cc(C)c(OC)cc2C)c(OC)c1	-63.0*	?	14.6µM*	.	11.6µM*	4.9
COc1ccc(OC)c(-c2csc(NC(=O)C3CSC4(C)CCC(=O)N34)n2)c1 (centres undefined)	-54.8*	-18.3%	?	.	?	0.0
O=C(CCS(=O)(=O)c1ccccc1)Nc1ccccn1	18.0	3.7%	-2.6%	0.7%[0.0935 µM]	-2.8%	-7.1
CCC1=Nc2cc(C(=O)NCCc3ccccc3)ccc2Sc2ccc(Cl)cc21	.	.	8.2µM*	0.0%	6.51µM*	.
O=S(=O)(c1ccc(Br)cc1)c1nnn2c1nc(NCc1ccc3c(c1)OCO3)c1sccc12	.	.	?	2.6%	-23.3%	.
